Screening results deposited in PubChem BioAssay by several laboratories.
Jurkat NFkB inh – lowers PMA/ionomycin-induced NF-kB signal in Jurkat cells. 0.53% of 330,000 active. PMA/ionomycin-induced NF-kB luciferase reporter, luminescence. inhibition, % at 4 µM; in the data active = inhibition above about 50%
NR2F2 inh – blocks human COUP-TFII nuclear receptor; HEK293T NGFI-A luciferase reporter, luminescence; 0.7% of 370,000 active; inhibition, % at 8.6 µM; AID 686940; P24468;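 active = inhibition above a per-plate cutoff, mean inhibition of test wells between control levels plus 3 SD, cut at about 38% in these data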;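 note: cells cotransfected with COUP-TFII expression vector driving the NGFI-A reporter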
Target sequence (P24468 whole entry, looked up): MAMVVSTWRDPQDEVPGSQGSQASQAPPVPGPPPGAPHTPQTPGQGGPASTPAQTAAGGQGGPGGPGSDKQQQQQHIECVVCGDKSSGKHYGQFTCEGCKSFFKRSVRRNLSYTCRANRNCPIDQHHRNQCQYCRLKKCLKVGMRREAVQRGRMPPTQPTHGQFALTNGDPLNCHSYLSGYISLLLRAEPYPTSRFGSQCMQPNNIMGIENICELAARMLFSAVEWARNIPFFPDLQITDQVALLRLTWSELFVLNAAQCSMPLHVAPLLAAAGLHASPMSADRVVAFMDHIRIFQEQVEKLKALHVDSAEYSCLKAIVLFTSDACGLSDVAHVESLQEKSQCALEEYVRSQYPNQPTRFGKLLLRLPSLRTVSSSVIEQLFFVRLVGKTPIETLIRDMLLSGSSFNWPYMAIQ
Gli-Sufu block – Gli-Sufu pathway antagonism; Sufu-KO-LIGHT fibroblasts, Gli luciferase reporter luminescence; inhibition, % at 5 µM; 0.74% of 340,000 active;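 active = inhibition above about 55%, limit read from the data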
H9c2 TAG inh – triacylglycerol accumulation inhibition; H9c2 cells, Nile Red lipid (TAG) fluorescence; cells loaded with 200 µM oleic acid; inhibition, % at 12.5 µM; 0.66% of 230,000 active; AID 651582;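 active = pattern-corrected inhibition of lipid staining of at least 50% with the nuclear-stain viability signal not falling by more than 50%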
H9c2 protect – modulators protecting cardiomyocytes from myocardial damage | H9c2 cardiomyocytes, H2O2 injury protection, ATPLite, 2 h | protection from H2O2 cell death, % at 20 µM | 0.63% of 360,000 active | AID 588492;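 active = compounds giving at least 50% protection of heart cells from peroxide-induced death in the single-dose screen, raw or plate-pattern-corrected value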
697 NFkB inh – inhibitors of the PMA/ionomycin-induced NF-kB reporter in 697 B cells. 697 B-cell NF-kB luciferase reporter, 16 h. inhibition, % at 4 µM. 0.33% of 330,000 active; in the data active = inhibition above about 35%
Of the large screens only hits and unclear results are named; the others gave an inactive call. The list is not random: actives were taken first. Their share in the collection is about 2.6%.

C#CCN1CC(N(C)CCOC(=O)c2cc(C)cc(C)c2)CS1(=O)=O (stereo not drawn)	none (no result: Jurkat NFkB inh, Gli-Sufu block, H9c2 TAG inh, H9c2 protect, 697 NFkB inh)
CCCCc1nnn2c1C1c3cc(Br)ccc3CCN1C(=O)C2 (stereo not drawn)	none (no result: Jurkat NFkB inh, Gli-Sufu block, H9c2 TAG inh, H9c2 protect, 697 NFkB inh)
CCCCCn1nnnc1C1(C)CSCC(=O)N1Cc1ccco1 (stereo not drawn)	none (no result: Jurkat NFkB inh, Gli-Sufu block, H9c2 TAG inh, H9c2 protect, 697 NFkB inh)
Oc1ccc(Cl)cc1-c1cc(-c2ccccc2Cl)[nH]n1	none
CCn1cc(CNC(=O)c2ccc(OC3CCN(Cc4ccccn4)CC3)cc2)cn1	none
CCn1cc(C(=O)Nc2cccc(NC(C)=O)c2)c2cc(OC)c(OC)cc2c1=O	H9c2 protect 55
Oc1c(Br)cc(Br)cc1/C=N/Nc1ccc(Cl)nn1	Gli-Sufu block 90 (no result: Jurkat NFkB inh, H9c2 TAG inh, 697 NFkB inh)
CCCCN1CN2CCc3ccccc3C2CS1(=O)=O (stereo not drawn)	none (no result: Jurkat NFkB inh, Gli-Sufu block, H9c2 TAG inh, H9c2 protect, 697 NFkB inh)
COc1ccc(-c2cc(C(=O)N(C)Cc3ccccc3F)c3ccccc3n2)cc1OC	H9c2 protect 66
Cc1sc2nc(CSCC(=O)N(CCC#N)c3ccccc3F)[nH]c(=O)c2c1C	H9c2 protect 59
O=[N+]([O-])c1cc(O)c2ncccc2c1	Gli-Sufu block 67 (no result: H9c2 TAG inh, H9c2 protect)
COC(=O)c1cc2sccc2n1Cc1nc(-c2ccc(OC)cc2)oc1C	NR2F2 inh 39 (no result: H9c2 TAG inh)
C=CCn1c(SCC(=O)c2ccc(O)c(O)c2)nnc1-c1ccc(C)cc1	H9c2 protect 62
Cc1ccc(C(C(=O)NCc2ccccc2)N(Cc2ccco2)C(=O)c2snc(C(N)=O)c2N)o1 (stereo not drawn)	H9c2 protect 61 (no result: H9c2 TAG inh)
COC(=O)[C@]12C[C@H](CC(=O)NCc3ccc(C)o3)C(=O)N(CCc3ccc(OC)c(OC)c3)C1=C[C@H](C1CCCC1)O[C@@H]2C	none (no result: Jurkat NFkB inh, Gli-Sufu block, H9c2 TAG inh, H9c2 protect, 697 NFkB inh)
COc1cc2c(cc1OC)C(C)N(C(=O)Nc1cc(C)cc(C)c1)CC2 (stereo not drawn)	none (no result: H9c2 TAG inh)
CC1CC(C)(C)NC(=S)N1CCC(=O)Nc1ccc2c(c1)OCCO2 (stereo not drawn)	H9c2 protect 69
Nc1cccc(-c2nc3ccccc3s2)c1	none
COc1ccc(C2/C=C\CN(C(=O)c3ccc(C)cc3)[C@H](Cc3ccccc3)C(=O)N2Cc2ccc(F)cc2)cc1 (stereo partly drawn)	H9c2 protect 85 (no result: NR2F2 inh)
C=C1[C@@H](O)[C@@H]2O[C@]3(CC[C@H](/C=C/[C@@H](C)[C@@H]4CC(C)=CC5(O[C@H](C[C@@](C)(O)C(=O)OC)CC[C@H]5O)O4)O3)CC[C@H]2O[C@@H]1[C@@H](O)C[C@H](C)[C@H]1OC2(CCCCO2)CC[C@H]1C (stereo partly drawn)	Gli-Sufu block 90 (no result: NR2F2 inh, H9c2 TAG inh, H9c2 protect)
Cn1c(N)c(C(=O)COC(=O)c2ccc(Br)o2)c(=O)n(C)c1=O	none (no result: H9c2 TAG inh)
Cc1ccccc1NC1=C/C(=N\S(=O)(=O)c2ccc(C(=O)O)cc2)c2ccccc2C1=O	none (no result: H9c2 TAG inh)
COc1ccc(-c2cc(C(=O)N(C)CC(=O)Nc3ccccc3C(F)(F)F)c3ccccc3n2)cc1OC	none (no result: Jurkat NFkB inh, Gli-Sufu block, 697 NFkB inh)
C=CCn1c(SCC(=O)c2ccc(O)c(O)c2)nnc1-c1cccc(OC)c1	H9c2 protect 54
COc1ccccc1OCC(=O)/C=C1/N(C)c2ccccc2C1(C)C	none
NC(=O)c1nsc(C(=O)N(CCc2ccccc2)C(C(=O)NC2CCCC2)c2ccco2)c1N (stereo not drawn)	H9c2 protect 78 (no result: H9c2 TAG inh)
COc1ccc(NC(=O)Cn2nnc(-c3ccccc3NC(=O)c3cccs3)n2)cc1	none
Cc1ccc(-c2nc(NCCN(C)C)c3ccccc3n2)cc1	none
COc1cc(CCCN2CCNC[C@H]2Cc2ccc(O)cc2)cc(OC)c1OC	none
COc1ccccc1CN(C)C(=O)c1cc(-c2cc(OC)c(OC)c(OC)c2)nc2ccccc12	H9c2 protect 50 (no result: H9c2 TAG inh)
O=C(NCc1ccco1)C1CC(c2c(Cl)cccc2Cl)=NO1 (stereo not drawn)	none
COc1ccc(-n2nnnc2SCC(=O)c2ccc(O)c(O)c2)cc1	H9c2 protect 60
COc1ccc(C(C(=O)NCc2ccccc2)N(Cc2ccco2)C(=O)c2snc(C(N)=O)c2N)cc1 (stereo not drawn)	H9c2 protect 80 (no result: H9c2 TAG inh)
CCOC(=O)c1nc(N2CCN(C(=O)OCC)CC2)c2c3c(sc2n1)CCCC3	H9c2 protect 62 (no result: H9c2 TAG inh)
COc1cccc(N2CCN(c3c(C#N)c(C(F)(F)F)nn3C)CC2)c1	NR2F2 inh 51
